Test results taken from PubChem BioAssay (Tox21).
Where “and” joins values, the source holds several entries; their conditions need not be identical. Identical values can stand only once. Calls of active or inactive are those of the source. Unless noted, the call rests on the fitted dose curve; in most records, active means well fitted curve in the direction sought with a large enough effect in the repeat runs; inconclusive means weak or mixed curves; inactive means no such curve, though single readings can be large; an effect the other way counts as inactive or inconclusive.

Experiments:
[1] = qHTS assay to identify small molecule antagonists of the thyroid receptor (TR) signaling pathway (AID 743065); further: nearly all actives have a fitted effect of over 55% in size; further: potency means the concentration at half of the fitted maximal effect
Summary of the method: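 GH3.TRE-Luc rat pituitary cells (two TREs driving luciferase) were dosed with compound, then stimulated with 1 nM T3 (final) for 23.5 h at 37 C. ONE-Glo luminescence was the read-out, with CellTiter-Fluor fluorescence as the cytotoxicity counter-screen.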

[2] = system: thyroid hormone receptor (rat, GH3 cells); test: qHTS assay to identify small molecule agonists of the thyroid receptor (TR) signaling pathway (AID 743066; calls by dose curve)
[3] = target: Estrogen receptor (Homo sapiens) (UniProt P03372); test: qHTS assay to identify small molecule antagonists of the estrogen receptor alpha (ER-alpha) signaling pathway (AID 743069; active means well fitted curve in the direction sought with a large enough effect in the signal ratio in the repeat runs, not every such curve was filed as active; inconclusive means weak or mixed curves, or effect the other way; inactive means no such curve, though single readings can be large or run the other way; the % refers to the signal ratio; further: potency means the concentration at half of the fitted maximal effect)
Summary of the method: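 HEK293 ER-alpha-UAS-bla GripTite cells, held overnight in 2% charcoal-stripped FBS, 5,000 cells/well, preincubated 4 h, then compound plus 17beta-estradiol for 18 h at 37C. Beta-lactamase read by LiveBLAzer B/G FRET substrate, 2 h at room temperature.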

[4] = qHTS assay to identify small molecule antagonists of the estrogen receptor alpha (ER-alpha) signaling pathway - cell viability counter screen (AID 743074; calls by dose curve;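 further: HEK293 cells carrying ER-alpha-UAS-bla reporter stimulated with 17beta-estradiol; nearly all actives have a fitted effect of over 45% in size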)
[5] = target: Estrogen receptor (Homo sapiens) (UniProt P03372); test: qHTS assay to identify small molecule agonists of the estrogen receptor alpha (ER-alpha) signaling pathway (AID 743075; calls by dose curve; further: potency means the concentration at half of the fitted maximal effect)
[6] = target: Estrogen receptor (Homo sapiens) (UniProt P03372); test: qHTS assay to identify small molecule agonists of the estrogen receptor alpha (ER-alpha) signaling pathway using the BG1 cell line (AID 743079); further: nearly all actives have a fitted effect of over 20% in size; further: potency means the concentration at half of the fitted maximal effect
[7] = qHTS assay to identify small molecule antagonists of the estrogen receptor alpha (ER-alpha) signaling pathway using the BG1 cell line (AID 743080; calls by dose curve;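 further: BG1 cells stimulated with 17beta-estradiol alongside compound; nearly all actives have a fitted effect of over 25% in size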; further: potency means the concentration at half of the fitted maximal effect)
Summary of the method: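 Readout is ONE-Glo luminescence, taken 30 min at room temperature after reagent addition, preceded by a CellTiter-Fluor viability read; BG1-Luc-4E2 cells had received compound and 17beta-estradiol for 21.5 h at 37 C.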

[8] = qHTS assay to identify small molecule antagonists of the estrogen receptor alpha (ER-alpha) signaling pathway using the BG1 cell line - cell viability counter screen (AID 743081);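 further: compound given together with 17beta-estradiol as the ER stimulus; series mostly up to about 70 µM; nearly all actives have a fitted effect of over 45% in size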
Aromatase (Homo sapiens) = Aromatase (Homo sapiens) (UniProt P11511); test: qHTS assay to identify aromatase inhibitors (AID 743083); further: nearly all actives have a fitted effect of over 55% in size; further: potency means the concentration at half of the fitted maximal effect
[9] = qHTS assay to identify aromatase inhibitors - cell viability counter screen (AID 743084);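 further: cells stimulated with testosterone during compound exposure; nearly all actives have a fitted effect of over 55% in size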

Measured: Potency

Chain of Estrogen receptor (Homo sapiens) (P03372 whole entry, looked up): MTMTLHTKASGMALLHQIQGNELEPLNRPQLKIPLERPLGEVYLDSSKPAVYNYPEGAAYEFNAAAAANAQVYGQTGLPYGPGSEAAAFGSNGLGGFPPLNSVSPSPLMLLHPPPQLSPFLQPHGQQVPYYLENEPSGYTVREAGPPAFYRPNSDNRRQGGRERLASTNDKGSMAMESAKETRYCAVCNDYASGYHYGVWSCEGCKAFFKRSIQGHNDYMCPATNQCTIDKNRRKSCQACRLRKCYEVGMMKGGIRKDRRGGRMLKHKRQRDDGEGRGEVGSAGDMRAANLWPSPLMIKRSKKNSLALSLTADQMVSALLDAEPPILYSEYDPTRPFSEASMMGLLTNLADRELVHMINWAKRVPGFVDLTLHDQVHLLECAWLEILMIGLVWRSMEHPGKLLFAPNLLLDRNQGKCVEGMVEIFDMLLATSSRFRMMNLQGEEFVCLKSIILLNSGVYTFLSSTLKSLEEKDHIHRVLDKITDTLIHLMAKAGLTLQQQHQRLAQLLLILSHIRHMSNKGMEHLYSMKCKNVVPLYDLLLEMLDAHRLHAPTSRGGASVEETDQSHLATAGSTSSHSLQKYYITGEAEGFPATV
Chain of Aromatase (Homo sapiens) (P11511 whole entry, looked up): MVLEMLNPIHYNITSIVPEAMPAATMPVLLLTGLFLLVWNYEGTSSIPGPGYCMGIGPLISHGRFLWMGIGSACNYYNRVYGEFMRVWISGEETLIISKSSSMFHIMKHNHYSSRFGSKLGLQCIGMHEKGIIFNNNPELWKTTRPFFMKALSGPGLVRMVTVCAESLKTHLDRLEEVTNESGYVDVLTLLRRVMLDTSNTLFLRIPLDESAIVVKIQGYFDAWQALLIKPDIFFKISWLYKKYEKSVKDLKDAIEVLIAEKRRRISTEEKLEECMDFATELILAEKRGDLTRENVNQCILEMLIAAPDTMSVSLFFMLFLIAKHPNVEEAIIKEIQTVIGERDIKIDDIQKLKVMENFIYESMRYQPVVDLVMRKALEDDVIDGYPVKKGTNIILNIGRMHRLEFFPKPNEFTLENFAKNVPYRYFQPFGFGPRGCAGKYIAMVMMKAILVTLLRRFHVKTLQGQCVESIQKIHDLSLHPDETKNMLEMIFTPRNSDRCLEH

CCCCc1ccc2cccc(S(=O)(=O)O)c2c1
inactive: all assays above

C(=C(c1ccccc1)c1ccccc1)c1ccccc1
active: [3] 54.9 µM [inconclusive] | [5] 7.76 µM [inconclusive] | [6] 2.43 µM
inactive: all other assays above

NC(=O)c1ncn([C@@H]2O[C@H](CO)[C@@H](O)[C@H]2O)c1N
inactive: all assays above

C=CCn1c(=O)n([C@@H]2O[C@H](CO)[C@@H](O)[C@H]2O)c2nc(N)[nH]c(=O)c21
inactive: all assays above

OCCN1C[C@H](O)[C@@H](O)[C@H](O)[C@H]1CO
inactive: all assays above

C=CCOCC(O)CS(=O)(=O)O (configuration not stated)
inactive: all assays above

CC(C)(C)C(=O)/C=C/c1ccc(Cl)cc1
not listed: [7] | [9]
inactive: all other assays above

CC(C)COC(=O)c1ccccc1O
not listed: Aromatase (Homo sapiens)
inactive: all other assays above

CO[Si](CCCNCCC[Si](OC)(OC)OC)(OC)OC
inactive: all assays above

CC(C)c1cccc(C(C)C)c1N
inactive: all assays above

CC(C)N1C(=O)c2ccccc2C1=O
inactive: all assays above

CCCCCCOC(=O)CC(CC(=O)OCCCCCC)(OC(=O)CCC)C(=O)OCCCCCC
inactive: all assays above

CCCCCC[C@@H](CCC)C(=O)O
not listed: [8]
inactive: all other assays above

NCC[C@H](O)C(=O)N[C@@H]1C[C@H](N)[C@@H](O[C@H]2O[C@H](CN)[C@@H](O)[C@H](O)[C@H]2O)[C@H](O)[C@H]1O[C@H]1O[C@H](CO)[C@@H](O)[C@H](N)[C@H]1O
active: [6] 23.7 µM
inactive: all other assays above

CCOC(=O)Nc1ccc2c(c1)N(C(=O)CCN1CCOCC1)c1ccccc1S2
inactive: all assays above

CCCCCCC(CCCCCCCCCCC(=O)OCC(COC(C)=O)OC(C)=O)OC(C)=O (configuration not stated)
inactive: all assays above

Cc1cc(C)cc(OCC2CNC(=O)O2)c1 (configuration not stated)
inactive: all assays above

O=C(O)c1ccc[n+]([O-])c1
inactive: all assays above

CC(C)CCCCCCN
not listed: [7] | [9]
inactive: all other assays above

Nc1nc(F)nc2c1ncn2[C@@H]1O[C@H](CO)[C@@H](O)[C@@H]1O
active: [1] 18.8 µM
inactive: all other assays above

O=[N+]([O-])c1ccc(Oc2ccc([N+](=O)[O-])cc2)cc1
inactive: all assays above

NCCN1CCNC1=O
not listed: [7]
inactive: all other assays above

CC1CCN(CCCC(=O)c2ccc(F)cc2)CC1
not listed: [7]
inactive: all other assays above

CCCc1ccc(N)cc1
not listed: [7]
inactive: all other assays above

Oc1cc(O)c2c(c1)O[C@H](c1ccc(O)c(O)c1)[C@H](O)C2
not listed: [7]
inactive: all other assays above

C[N+](C)(C)CC[N+]1(C)Cc2c(Cl)c(Cl)c(Cl)c(Cl)c2C1
not listed: [7]
inactive: all other assays above

CC(C)[N+](C)(C)CC(O)COc1cccc2ccccc12 (configuration not stated)
not listed: [7]
inactive: all other assays above

CC(C)(O)Cc1ccccc1
not listed: [7]
inactive: all other assays above

CC(C)c1cccc(O)c1
not listed: [7]
inactive: all other assays above

COc1nc(C)nc(N)n1
not listed: [6]
inactive: all other assays above

CCCCCCC(=O)OCC
not listed: [6] | [7]
inactive: all other assays above

Cc1ccc(Nc2ccc(O)c3c2C(=O)c2ccccc2C3=O)cc1
not listed: [7]
inactive: all other assays above

C1COCCO1
not listed: [7]
inactive: all other assays above

CC(=O)N[C@@H](CCC(N)=O)C(=O)O
not listed: [7] | [8]
inactive: all other assays above

O=[N+]([O-])c1ccc(CCO)cc1
not listed: [7]
inactive: all other assays above

CCO[Si](C)(OCC)OCC
not listed: [7]
inactive: all other assays above

CNc1ncnc2nc[nH]c12
not listed: [7]
inactive: all other assays above

[O-][N+](=Nc1ccccc1)c1ccccc1
active: [6] 15 µM and 54.5 µM
not listed: [7]
inactive: all other assays above

c1ccc2cnncc2c1
not listed: [7]
inactive: all other assays above

CCCCCCOC(=O)c1ccccc1O
not listed: [6]
inactive: all other assays above

O=C1OC(=O)c2cc([N+](=O)[O-])ccc21
not listed: [7]
inactive: all other assays above

O=S(=O)(c1cccc2cnccc12)N1CCCNCC1
active: [7] 6.68 µM | Aromatase (Homo sapiens) 13.3 µM
not listed: [6]
inactive: all other assays above

COCc1ccc(COC)cc1
not listed: [7]
inactive: all other assays above

CCN(CC)C(=O)c1ccc(O)c(OC)c1
not listed: [7]
inactive: all other assays above

CCCCc1ccc(N)cc1
not listed: [6] | [7]
inactive: all other assays above

O=C(O)C(O)[C@H](O)[C@@H](O)[C@H](O)[C@H](O)CO (some centres not stated)
not listed: [7]
inactive: all other assays above

C=C(C)C(=O)OCCC(C)OC(=O)C(=C)C (configuration not stated)
not listed: [7]
inactive: all other assays above

COc1ccc(COC=O)cc1
not listed: [7]
inactive: all other assays above

CCCCCCCCCCCl
not listed: [7]
inactive: all other assays above

CC(C)(C)CC(C)(C)N
not listed: [7]
inactive: all other assays above

c1ccc(CCCc2ccccn2)cc1
not listed: [6] | [7]
inactive: all other assays above

COc1cccc(Br)c1
not listed: [7]
inactive: all other assays above

NC(=O)Nc1nc2ccccc2[nH]1
not listed: [7]
inactive: all other assays above

CCC(C)(C)C1CCC(OC)CC1 (configuration not stated)
not listed: [7]
inactive: all other assays above
